High-throughput results (PubChem BioAssay)
BCLXL inh – inhibitors of human Bcl-xL, primary screen, biochemical, fluorescence polarization, HTS; Bcl-2-like protein 1 (Homo sapiens), Q07817; GST-Bcl-xL / FITC-Bim BH3 peptide fluorescence polarization; inhibition, % at 10.9 µM; 320,000 compounds, 0.7% hits;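 active means inhibition above the mean of all tested compounds plus 3 SD, cutoff set per campaign, cut at about 30% in these data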;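 further: inhibitors lower millipolarization by displacing the labeled peptide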
Target sequence (Q07817 whole entry, looked up): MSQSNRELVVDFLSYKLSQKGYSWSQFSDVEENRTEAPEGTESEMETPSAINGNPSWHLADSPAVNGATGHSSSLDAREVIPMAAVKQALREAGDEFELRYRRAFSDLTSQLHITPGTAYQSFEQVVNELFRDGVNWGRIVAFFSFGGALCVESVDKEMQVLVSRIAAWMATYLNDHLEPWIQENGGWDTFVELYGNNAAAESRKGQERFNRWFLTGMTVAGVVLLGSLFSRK
MCL1 BIM primary – inhibitors of MCL1 binding to BIM-BH3, primary screen, biochemical, fluorescence polarization; GST-MCL1 / FITC-Bim-BH3 fluorescence polarization; inhibition, % at 10.9 µM; 320,000 compounds, 0.68% hits;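 active means inhibition above the mean inhibition of all tested compounds plus 3 SD, set per campaign, cut at about 40% in these data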;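 further: higher means more loss of mP so more displacement of Bim peptide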
Target sequence (Q07820 whole entry, looked up): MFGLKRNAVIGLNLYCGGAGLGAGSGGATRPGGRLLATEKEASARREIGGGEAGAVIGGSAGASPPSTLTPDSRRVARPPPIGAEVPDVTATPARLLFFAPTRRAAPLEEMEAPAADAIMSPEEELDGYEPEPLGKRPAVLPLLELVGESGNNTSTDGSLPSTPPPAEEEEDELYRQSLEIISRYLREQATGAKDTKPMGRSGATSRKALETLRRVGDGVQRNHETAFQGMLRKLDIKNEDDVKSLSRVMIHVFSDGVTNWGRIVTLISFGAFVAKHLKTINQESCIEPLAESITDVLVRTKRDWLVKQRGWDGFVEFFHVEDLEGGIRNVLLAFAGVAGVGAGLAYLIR
GLD-1 RNA inh – GLD-1/TGE RNA complex disruptors, primary screen, biochemical, fluorescence polarization | purified GLD-1 + fluorescein TGE RNA | inhibition, % at 5.96 µM | Female germline-specific tumor suppressor gld-1 (Caenorhabditis elegans), Q17339 | 320,000 compounds, 0.44% hits | AID 2280, 2010;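 active means percent inhibition above a per-plate cutoff, the plate mean of test compounds plus 3 SD, cut at about 30% in these data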
MEX-5 binding – MEX-5 zinc finger RNA-binding disruptors – biochemical, C. elegans, fluorescence polarization, MLPCN library, primary screen; MEX-5/FITC-TCR2 RNA binding; hits give low values; 300,000 compounds, 0.38% hits; AID 1832, 2009; Zinc finger protein mex-5 (Caenorhabditis elegans), Q9XUB2; activity score (negative = inhibition of binding), % at 10 µM;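 active means inhibition past about -25% in most replicates, and total fluorescence under double the plate's negative control median, limit read from the data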
eLon inh – inhibitors of E. coli Lon protease, primary screen, biochemical, fluorescence polarization. P0A9M0. purified E. coli Lon protease. 360,000 compounds, 0.42% hits. inhibition, % at 7.94 µM. AID 602123, 2011; in the data active means inhibition above about 13%, passing the limit was not always enough
EBV gp42 block – Epstein-Barr virus gp42 inhibitors, primary screen, biochemical, uHTS, fluorescence polarization; 220,000 compounds, 0.42% hits; Fluorescence polarization binding assay, mP read-out; inhibition, % (tested at 21.74 µM); in the data active means inhibition above about 50%
Bcl-xL conf – Bcl-xL inhibitors blocking Bim BH3 binding, confirmation, counter-screen for MCL1 inhibitor project, biochemical, fluorescence polarization | AID 2166, 2009 | 1,700 compounds, 54% hits | GST-Bcl-xL / FITC-Bim BH3 peptide FP binding | shares compounds with MCL1 BIM primary | inhibition, % at 10.9 µM;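 active means inhibition above a cutoff equal to the mean inhibition of all tested compounds plus 3 SD, cut at about 30% in these data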
MCL1 BIM confirm – inhibitors of MCL1 binding to BIM-BH3, confirmation, biochemical, fluorescence polarization, triplicate | shares compounds with MCL1 BIM primary | GST-MCL1 / FITC-Bim-BH3 fluorescence polarization | inhibition, % at 10.9 µM | 1,700 compounds, 61% hits;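 active means inhibition above the average of all tested compounds plus 3 SD, cut at about 40% in these data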
GLD1 RNA confirm – GLD-1/TGE RNA binding inhibitors, retest, confirmation, biochemical, fluorescence polarization, triplicate | shares compounds with GLD-1 RNA inh | inhibition, % at 5.96 µM | GLD-1/FL-TGE RNA fluorescence polarization | 550 compounds, 10% hits;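 active means average inhibition across triplicates above the hit cutoff set in the primary screen, cut at about 32% in these data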
Hits are given with their value; – = inactive; · = no result given. Only some compounds are listed: those with a hit (about 1.5% of all), similar ones and a draw of the others.

SMILES | BCLXL inh | MCL1 BIM primary | GLD-1 RNA inh | MEX-5 binding | eLon inh | EBV gp42 block | Bcl-xL conf | MCL1 BIM confirm | GLD1 RNA confirm
Cc1ccc(-c2nn(CCC(=O)Nc3cccnc3)c(=O)c3ccccc23)cc1 | 82 | 85 | 61 | – | – | – | 73 | 97 | –
CSc1ncccc1C(=O)OCC(=O)NC1CCCCC1 | – | – | – | · | – | · | · | · | ·
N#CC(c1nc2ccccc2nc1N1CCCC1)S(=O)(=O)c1ccccc1 (stereo not drawn) | 66 | 70 | 40 | – | – | 102 | 75 | 76 | –
O=c1onc(-c2ccccc2)n1-c1cc(Cl)cc(Cl)c1 | – | – | – | – | – | · | · | · | ·
CCCCN1C(=O)CCC(C(=O)O)C1c1ccc([N+](=O)[O-])cc1 (stereo not drawn) | – | – | – | – | – | · | · | · | ·
COc1ccccc1Oc1c(C)oc2c(CN3CCN(CCO)CC3)c(O)ccc2c1=O | 95 | 112 | 61 | – | · | – | · | · | –
COc1ccc(OC)c(C(=O)N(C)C2CCCN(Cc3ccccc3F)C2)c1 (stereo not drawn) | – | – | 39 | – | – | · | · | · | –
O=C(OCc1cn([C@@H]2CN(C(=O)c3cccs3)[C@@H](c3ccc(Cl)cc3)C[C@H]2O)nn1)c1ccccc1 | · | · | · | · | – | · | · | · | ·
CCOc1ccc(N2CSC3=C(C#N)C(c4ccco4)CC(=O)N3C2)cc1 (stereo not drawn) | – | 77.7 | – | – | – | – | – | 62.8 | ·
CCOC(=O)CC(=O)CSc1nc2cc(C)ccc2cc1C | – | – | – | – | – | – | · | · | ·
O=C(Nc1cccc2c1C(=O)NC2=O)c1ccc(S(=O)(=O)N2CCCC2)cc1 | 31 | – | 36 | · | – | · | · | · | –
OCC(O)CNC(=S)NC1CCCCC1 (stereo not drawn) | – | – | – | – | – | – | · | · | ·
Cc1cc2cc(CNC(=O)C(C)Oc3ccccc3)ccc2n1C (stereo not drawn) | 38 | 41 | 57 | – | – | – | · | · | –
O=C(CCc1ccc(S(=O)(=O)N2CCOCC2)cc1)Nc1ccc(F)cc1[N+](=O)[O-] | · | · | – | · | – | · | · | · | ·
Cc1cc2c(SCC(=O)NCC3CCCO3)ncnc2s1 (stereo not drawn) | · | · | · | – | – | · | · | · | ·
CCn1nnnc1SCC(=O)N1N=C(c2cccs2)CC1c1cccs1 (stereo not drawn) | · | · | · | · | – | · | · | · | ·
O=C(CCCSc1ccccc1)Nc1ccc(Cl)c(S(=O)(=O)N2CCOCC2)c1 | – | – | – | · | – | · | · | · | ·
CCCCC1=CC2=C(c3ccco3)C(=O)C(C)(OC(=O)c3ccc(OC)cc3)C(=O)C2=CN1c1ccc(OC)cc1 (stereo not drawn) | 30 | – | 33 | – | – | – | · | · | –
COc1cccc(-c2cnc(C(O)c3ccc(-c4ccccc4)cc3)[nH]2)c1 (stereo not drawn) | · | · | · | · | – | · | · | · | ·
COc1cccc(/C=N/NC(=O)c2cc3cc([N+](=O)[O-])ccc3s2)c1O | – | 45 | – | – | – | – | – | 90 | ·
Cc1ccc(C(=O)N/N=C/c2ccc(-c3ccc(Br)cc3[N+](=O)[O-])o2)o1 | 51 | 62 | 36 | – | – | · | – | – | 35
CCOc1cccc(=O)c2c(C)n(-c3ccc(C(=O)O)cc3)c(C)c12 | 59.1 | 86.2 | – | -35.7 | – | – | 36.0 | 53.3 | ·
O=C(NNS(=O)(=O)c1ccc([N+](=O)[O-])cc1)c1ccccc1 | · | · | · | · | – | · | · | · | ·
O=C1CN(C(=O)CNCc2ccccc2)c2ccccc2N1 | – | – | – | – | – | – | · | · | ·
Cc1nn2c(N)csc2nc1=O | 57 | 58 | 34 | – | · | – | 51 | 59 | –
SMILES | BCLXL inh | MCL1 BIM primary | GLD-1 RNA inh | MEX-5 binding | eLon inh | EBV gp42 block | Bcl-xL conf | MCL1 BIM confirm | GLD1 RNA confirm
CC(=O)c1cccc(Nc2c3c(nc4ccccc24)CCC3)c1 | – | – | – | – | – | · | · | · | ·
COc1ccc(S(=O)(=O)C(C#N)c2nc3ccccc3nc2N2CCCCC2)cc1 (stereo not drawn) | 68 | 79 | 69 | – | – | – | – | – | –
COC(=O)c1cccc(NC(=O)c2cccnc2C(=O)O)c1C | – | – | – | – | – | – | · | · | ·
O=C1NC(c2cccc([N+](=O)[O-])c2)Oc2ccccc21 (stereo not drawn) | – | – | – | – | – | – | · | · | ·
O=C(NCc1ccccc1)c1ccc2nc(-c3ccco3)c(-c3ccco3)nc2c1 | 46 | 81 | – | – | – | – | 43 | 69 | ·
C[C@@H]1CN([C@@H](C)CO)C(=O)c2cc(N(C)C)ccc2O[C@@H](C)CCCCO[C@@H]1CN(C)S(=O)(=O)c1cccs1 | · | · | · | · | – | · | · | · | ·
CSc1ccc(/C=C/C(=O)OCC(=O)NCC2CCCO2)cc1 (stereo not drawn) | – | – | – | · | – | · | · | · | ·
O=[N+]([O-])c1nn(-c2ccc3c(c2)OCCO3)n(O)c1=NCc1ccc(F)cc1Cl | 79 | 67 | 32 | – | – | – | – | – | –
N#Cc1c(NCCCO)nc(NCc2ccccc2)c2c1CCN(Cc1ccccc1)C2 | 31 | – | 33 | – | – | – | · | · | –
CCN(CC(=O)Nc1ccc(NC(C)=O)cc1)C(=O)/C=C/c1c(C)nn(-c2ccc(F)cc2)c1C | – | – | – | – | – | · | · | · | ·
O=[N+]([O-])c1ccc(-n2cc(-c3ccccc3)nn2)cc1 | – | – | – | – | – | · | · | · | ·
COc1cc([N+](=O)[O-])cc(/C=C2/SC(=S)N(Cc3ccccc3)C2=O)c1O | 49.2 | 72.5 | – | – | – | · | 69.9 | 80.2 | ·
CCCCNc1c(-c2ccc(SC(C)CC)cc2)nc2cnccn12 (stereo not drawn) | · | · | 43 | · | – | · | · | · | –
C/C(Cc1ccccc1)=N\NC(=O)CNC(=O)c1ccc(Cl)cc1 | – | – | 62 | – | – | – | · | · | –
